DRD3 agonist: D3 dopamine receptor (human) agonism | P35462 | D3R DiscoveRx beta-arrestin cells, luminescence, 90 min | max activation, % | 410,000 compounds, 0.58% hits | AID 652048; in the data active = max activation above about 30%
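Agonist-mode cell screen: cells plated at 1500/well and incubated overnight at 37 °C, then exposed to library compounds for 90 min at 37 °C. Detection reagent was added for 30–60 min at room temperature, and luminescence was read.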
TDP1 cell noCPT: qHTS for Inhibitors of human tyrosyl-DNA phosphodiesterase 1 (TDP1): qHTS in cells in absence of CPT; 420,000 compounds, 15% hits; Potency, µM (top dose mostly 46.2 µM), hits mostly inhibitors; DT40 Tdp1-/- hTDP1 cells, no CPT, ATP luminescence, 48 h; also: nearly all actives have a fitted effect of over 55% in size
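Luminescent ATP content (CellTiter-Glo) served as the growth readout. Knockout chicken DT40 cells expressing human TDP1 were exposed to compounds without camptothecin for a minimum 48 hr at 37 °C.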
ClpP mod: qHTS Assay for Activators of ClpP. purified B. subtilis ClpP, FRET peptide cleavage, 20 min. AID 651965, 2013. 340,000 compounds, 1.9% hits. Potency, µM (titrated, usually from 57.5 µM); active = well fitted falling curve with a large enough effect; inconclusive = small, poorly fitted or top-dose-only effect; inactive = no such curve, though single readings can be large or run the other way; also: the source files actives as falling curves though it sought activators and does not explain the sign; nearly all actives have a fitted effect of over 65% in size
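ClpP 10 microg/mL final, pH 8 Tris/KCl buffer with BSA, glycerol, Tween-20; compound pinned in; FRET-FV substrate; RT 20 min; Ex320/Em430; ΔFRET vs ADEP 5.8 microM, DMSO, no enzyme.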
DT40 TDP1 CPT: DT40-hTDP1 cell growth loss with CPT; chicken DT40 Tdp1-/-;hTDP1 cells + 20 nM CPT, ATP luminescence, 48 h; Potency, µM (highest dose often 46.2 µM), most hits filed as inhibitors; 420,000 compounds, 12% hits; also: nearly all actives have a fitted effect of over 55% in size
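Chicken DT40 Tdp1-/- cells complemented with human TDP1, 400 cells/well, exposed to compounds plus 20 nM camptothecin for at least 48 h at 37 C; viability read as ATP content by CellTiter-Glo luminescence.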
IL1B secr inh: blocks inflammasome-driven IL-1 beta release; THP-1 LPS/ATP IL-1B secretion, AlphaLISA, 16 h; stronger effect = lower value; AID 743279; activity change, % at 57.5 µM; 360,000 compounds, 4.7% hits; in the data active = activity change below about -50%; inconclusive = mostly about -30% to -49%
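Secreted IL-1B measured by AlphaLISA bead assay after 16 h compound exposure of THP-1 cells; compounds (final up to 57.5 uM) added 1 h before LPS (250 ng/mL) and ATP (1.25 mM) stimulation; lower signal means less secretion.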
DRD3 antagonist: antagonists of human D3 dopamine receptor; P35462; D3R cells, DiscoveRx beta-arrestin luminescence, antagonist mode; stronger effect = lower value; max response, negative = inhibition, %; 360,000 compounds, 2.5% hits; in the data active = max response below about -50%; inconclusive = no clear call, values can overlap the other calls
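Cells expressing the human receptor were seeded at 1500 cells/well, incubated overnight at 37 degrees C in 5% CO2, then exposed to library compounds with dopamine controls for 90 minutes at 37 degrees C before luminescent detection.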
Numbers stand for hits; - = inactive; ? = inconclusive; . = no result shown; [ ] = remark or other dose. Shown are actives, neighbours in structure and some others; about 21% of the full set was active somewhere. Unless noted, calls follow the shape of the dose curve; as a rule, active = well fitted inhibition curve with a large enough effect; inconclusive = small, poorly fitted or top-dose-only effect; inactive = flat fitted curve, though single readings scatter.

SMILES	DRD3 agonist	TDP1 cell noCPT	ClpP mod	DT40 TDP1 CPT	IL1B secr inh	DRD3 antagonist
O=C(CN1CCN(Cc2ccc(F)cc2)CC1)Nc1nc2ccccc2s1	-	25.9µM	-	-	-	-
COC(=O)C1=C(C)NC(=O)NC1c1ccc(-c2ccccc2Cl)o1 (centres undefined)	-	16µM	.	10µM	-	-
Cc1ccc(C(=O)CSc2nnc(-c3snnc3C)n2C2CC2)cc1	-	?	.	-	-	-
CCOC(=O)[C@]12Cc3c(cc(OC)c(OC)c3OC)[C@H]1N(CCC(=O)OC)C(=O)c1cc(OC)ccc12	-	16µM	-	?	-116	-
Cn1c(SCC(=O)Nc2ccc(Cl)cc2F)nnc1-c1ccco1	-	-	.	-	-	-
CC(=O)c1cccc(NC(=O)Cn2c(C)c3cnn(-c4ccccc4)c(=O)c3c2C)c1	-	-	-	21µM	.	.
O=C(c1cccc(Cl)c1)N(Cc1ccco1)Cc1ccccc1Cl	-	-	-	?	.	.
COc1ccccc1N1CCN(CCCn2c(=S)[nH]c3ccccc3c2=O)CC1	-	9.2µM	-	13µM	-	-109
O=C(Nc1ccc(-c2cnco2)cc1)c1ccccc1	-	-	.	-	-71	-
Cc1ccc(C(C(=O)NC2CCCC2)N(C(=O)Cc2cccs2)c2ccc(C)c(C)c2)o1 (centres undefined)	-	22µM	-	?	-74	-
Cn1c(=O)oc2cc(S(=O)(=O)N3CCCC(C(=O)Nc4ccc(Br)cc4F)C3)ccc21 (centres undefined)	-	-	-	-	.	.
COC(=O)c1ccc(C(C(=O)NCc2ccccc2)N(Cc2cccs2)C(=O)c2cnccn2)cc1 (centres undefined)	-	16µM	-	?	-	-
CCC1=Nc2cc(C(=O)O)ccc2Sc2ccccc21	-	-	-	-	-	-
CCN(Cc1ccccc1)C(=O)/C=C/c1ccccc1[N+](=O)[O-]	-	?	-	16.4µM	-	-
CCCn1c(=N)c(C(=O)NC2CCCC2)cc2c(=O)n3cccc(C)c3nc21	-	12µM	-	?	-	-
Cc1ccccc1N(C(=O)CS(=O)CC(=O)Nc1ccc(F)cc1)C(C)C(=O)NC(C)(C)C (centres undefined)	-	-	.	-	-	-
Fc1ccccc1-c1nc(NCCCN2CCOCC2)c2ccccc2n1	-	?	-	?	-	-
COc1ccc(C(=O)/C(C#N)=N/Nc2ccccc2[N+](=O)[O-])cc1	-	1.8µM	-	2.3µM	-	?
CC1CSc2n(-c3cccc(C(F)(F)F)c3)cc(-c3ccccc3)[n+]21 (centres undefined)	-	16µM	.	?	-	-
O=C(CN1C(=O)NC2(CCCC2)C1=O)NCc1cccc(Cl)c1	-	-	.	-	-59	-
COc1ccc(C(=O)NCc2nnc(SCC(=O)NCc3ccco3)o2)cc1OC	-	-	-	-	-	-
CS(=O)(=O)c1nc(-c2ccc(F)cc2)cc(C(F)(F)F)n1	-	1.8µM	.	1.3µM	-103	-79
CCCCCCCNC(=O)C1(CC2CC(c3cccc(Br)c3)=NO2)CCNCC1 (centres undefined)	-	16µM	-	13µM	-102	-
CCN(C(=O)c1nn(-c2ccc(OC)c(Cl)c2)c(=O)c2c1c1ccccc1n2C)c1cc(OC)ccc1OC	-	15µM	-	?	.	.
CCCn1c(N)c(C(=O)CSc2nc3ncc(Cl)cc3[nH]2)c(=O)[nH]c1=O	-	-	-	-	-	-
SMILES	DRD3 agonist	TDP1 cell noCPT	ClpP mod	DT40 TDP1 CPT	IL1B secr inh	DRD3 antagonist
Clc1ccc(-c2nc(NCCCN3CCOCC3)c3ccccc3n2)cc1	-	18µM	.	?	-75	-
COc1ccccc1Oc1ccc(N2CC(C(=O)OCC(=O)c3ccccc3)CC2=O)cc1 (centres undefined)	-	-	-	-	-	-
CCOc1ccc(CNC(=O)c2cnc3c(C)cccn3c2=O)cc1	-	-	?	-	.	.
CC(=O)n1cc(Nc2ccc([N+](=O)[O-])cc2)c2ccccc21	-	?	-	?	-	-
O=C(Cn1c(=O)n(-c2ccccc2Cl)c(=O)c2sc3ccccc3c21)NC1CCCC1	-	-	-	-	.	.
CCOC(=O)c1ccccc1NC(=O)CN1C(=O)CC(c2ccccc2)Sc2ccccc21 (centres undefined)	-	.	?	.	.	.
CC1(C(=O)NS(=O)(=O)c2cccc(F)c2)CCN1C(=O)CC1CCCCC1 (centres undefined)	30.1	-	-	-	-	-
Cc1nnc(NC(=O)c2cc3n(n2)C(C(F)(F)F)CC(C2CC2)N3)s1 (centres undefined)	-	-	-	-	-	-
C/C(=N\NC(=O)c1cccc(S(=O)(=O)N2CCCC2)c1)c1ccc(F)cc1	-	-	-	-	-	-
CN(C(=O)COC(=O)c1ccc2ccccc2n1)C1CCS(=O)(=O)C1 (centres undefined)	-	-	.	-	-	-
CN(C)CCCNc1oc(-c2ccc(Cl)cc2)nc1S(=O)(=O)c1ccccc1	-	16µM	-	15µM	-	-73
CCOC(=O)c1c(-c2ccc(C)o2)csc1NC(=O)CN(C)CC(=O)Nc1ccc(C)cc1	-	?	-	?	-	-
COC(=O)c1c(-c2ccc(C)cc2)csc1NC(=O)C1CC=CCC1C(=O)O (centres undefined)	-	?	16µM	-	-	-
COC(=O)c1ccc(C2c3c(oc4cc(C)c(C)cc4c3=O)C(=O)N2c2ccccn2)cc1 (centres undefined)	-	-	-	-	.	.
O=[N+]([O-])c1ccc(Sc2ccncn2)c([N+](=O)[O-])c1	-	0.651µM	-	1.03µM	-79.9	?
Cc1ccc(NC(=S)NC(=O)C2CCCCC2)c(Br)c1	-	15µM	.	?	-	-
CCCC(=O)NC(=S)Nc1cccc(Cl)c1N1CCCCC1	-	?	-	?	-	-
O=C(O)c1cc(NC(=O)c2cccc(F)c2)cc(NC(=O)c2cccc(F)c2)c1	-	-	-	-	-	-
